Screening data as filed in PubChem.
VCAM1 TNFa pot: potentiators of TNFa-induced VCAM1 expression, primary screen, imaging, HUVEC, TNFa stimulus, immunofluorescence; HUVEC TNFa-stimulated VCAM-1 immunofluorescence, high-content imaging; scaled per plate to unstimulated/TNFa-only wells; AID 808, 2007; activation, % at 2 µM; 0.19% of 93,000 active;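 active = activation above the screen mean plus 3 SD, with well images confirming the hit on visual review, cut at about 28% in these data, passing the limit was not always enough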;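 note: signal is the number of cytoplasmic VCAM-1 stained grains per positive cell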
VCAM1 pot confirm: potentiators of TNFa-induced VCAM1 expression, confirmation, imaging, HUVEC, triplicate retest; 230 tested, under 10 active; activation, % at 2 µM; shares compounds with VCAM1 TNFa pot; HUVEC TNFa-stimulated VCAM-1 immunofluorescence imaging;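 active = activation above 30% in triplicate retests at 2 µM, then confirmed by visual review of the well images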
Of the large screens only hits and unclear results are named; the others gave an inactive call (follow-up assays come after a bar, where shown). This is one part of a sample in which hits are shown more often than they occur.

CCN1C(=O)C(CC(=O)Nc2ccc(Br)cc2)N(CCCc2ccccc2)C1=S (stereo not drawn)	none
N#Cc1ccccc1CSc1nc(N2CCCCC2)nc(N2CCCCC2)n1	none
Cc1ccc(NC(=O)C2CCN(S(=O)(=O)c3c(C)[nH]c(=O)[nH]c3=O)CC2)cc1	none
CN(C)S(=O)(=O)c1cccc(NC(=O)Cn2cnc3ccccc3c2=O)c1	none
Cn1c(=O)c2c(-c3ccncc3)c3c(nc2n(C)c1=O)-c1ccccc1C3=O	none
Cc1noc(C)c1S(=O)(=O)N1CCCC(C(=O)Nc2cccnc2)C1 (stereo not drawn)	none
O=C(NCC1CCCO1)c1c(O)c2c([nH]c1=O)CCCC2 (stereo not drawn)	none
CCN=C1SC(CC(=O)Nc2ccccc2)C(=O)N1CC (stereo not drawn)	none
CCOc1ccc2nc(SCC(=O)NC(=O)NCc3ccco3)[nH]c2c1	none
CCOC(=O)Cn1nc(/C=C/c2ccc(C(C)C)cc2)ccc1=O	none
CN(CC(=O)NCc1ccncc1)S(=O)(=O)c1ccc(F)cc1	none
COc1ccccc1-c1cc2ccccc2[nH]1	none
COCCn1c(SCC(=O)Nc2nnc(C)s2)nnc1-c1c[nH]c2ccccc12	none
O=C(NCCCCNC(=O)c1cccnc1)c1cccnc1	VCAM1 TNFa pot inconclusive | VCAM1 pot confirm inactive
CCN1CCN(C(c2cc(OC)c(OC)c(OC)c2)c2nnnn2C(C)C)CC1 (stereo not drawn)	none
O=C1C2C3C=CC(C3)C2C(=O)N1CCN1CCN(S(=O)(=O)c2ccc3ccccc3c2)CC1 (stereo not drawn)	none
O=C(Oc1ccc(Cl)cc1N1C(=O)CCC1=O)c1ccco1	none
CCCSc1nnc(C(C)C)n1N	none
COc1cccc(NC(C)C(=O)N2CC(C)OC(C)C2)c1 (stereo not drawn)	none
O=C(CSc1nnc(Cc2cccs2)n1-c1ccccc1)NCc1ccc2c(c1)OCO2	none
O=C(CN1C(=O)C2CC=CCC2C1=O)NCC1COc2ccccc2O1 (stereo not drawn)	none
CCCn1c(SC(C)C(=O)O)nc2ccccc21 (stereo not drawn)	none
Brc1ccc(NCc2cccc3ccccc23)nc1	VCAM1 TNFa pot 31.1 | VCAM1 pot confirm inactive
CCc1cccc(CC)c1NC(=O)C1SC(=Nc2ccccc2C)C(c2nc3ccccc3s2)=C1N (stereo not drawn)	none
Cn1nc(C(F)(F)F)c(C(=O)Nc2ccc(F)cc2F)c1Sc1ccc(C(F)(F)F)cc1	none
CCOC(=O)c1cc(C#N)c(N2CCCC2)nc1-c1ccccc1	none
O=C(NCCc1ccccc1F)[C@@H]1CSC2c3ccccc3C(=O)N21 (stereo partly drawn)	none
C1=C(CCNCC2CC2)CCCC1	none
CC(C)(C)C(=O)Nc1ccccc1N1CCN(C(=O)c2ccc(Cl)cc2)CC1	none
O=C(CCCSc1nc2ccccc2s1)NC1=NCCS1	none
O=C(Cn1cc(C(=O)c2ccco2)c2ccccc21)NCc1ccco1	none
CC(C)CN1C(=O)c2ccc(C(=O)Nc3nccs3)cc2C1=O	none
CCCCNC(=O)CN(c1cccc(Br)c1)S(C)(=O)=O	none
Cc1cc(C(=O)CSc2nnc(Cc3ccccc3)o2)c(C)n1Cc1ccc2c(c1)OCO2	VCAM1 TNFa pot 54 | VCAM1 pot confirm inactive
CC1CCN(C(=O)Cn2c(=O)n(CCc3ccccc3)c(=O)c3ccccc32)CC1	VCAM1 TNFa pot inconclusive | VCAM1 pot confirm inactive
CCCc1cc(C(N)=O)c(NC(C)=O)s1	none
COc1cccc(/C=C/C(=C2\C(=O)N(c3ccccc3)N=C2C)c2ccc(Br)cc2)c1OC	none
Cc1cc(N2CCOCC2)nc(SCc2ccc(Cl)cc2Cl)n1	none
Cc1ccc(S(=O)(=O)N(C)CC(=O)NC2CC(C)(C)NC(C)(C)C2)cc1	none
CCOC(=O)c1nc2cc3n(c(C)c-2c1C)C(C)C(CC)=C3C (stereo not drawn)	none
CSc1nnc(-c2ccc(NC(=O)CCc3ccccc3)cc2)n1C	VCAM1 TNFa pot inconclusive | VCAM1 pot confirm inactive
COc1ccc(C(=O)/C=C(\C)NCc2ccc3c(c2)OCO3)cc1	none
CCOC(=O)C(NC(C)=O)(Nc1ccc(S(=O)(=O)Nc2ccncn2)cc1)C(F)(F)F (stereo not drawn)	none
CCn1c(=O)c2c(cnn2C)c2ccccc21	none
COc1cc2[nH]c(=O)n(CCCCCC(=O)N3CC=C(c4ccccc4)CC3)c(=O)c2cc1OC	none
CCCN1CNC(=S)N(c2cc(C)ccc2C)C1	none
O=C(NC(C(=O)c1ccccc1)n1ccc(=O)[nH]c1=O)c1ccccc1 (stereo not drawn)	none
COc1ccc(-n2cnnc2SCCC#N)cc1	VCAM1 TNFa pot inconclusive | VCAM1 pot confirm inactive
O=C(NC1CCCCC1)C1CCCN1S(=O)(=O)c1cccc2nsnc12 (stereo not drawn)	none
COc1ccc2c(C(=O)CN(C)C3CCCCC3)c[nH]c2c1	none
O=C(COc1ccc(Br)cc1)N1CCN(c2ccccc2)CC1	none
NCCN1CCN(CCN)CC1	none
Cn1c(SCC(=O)NC2CC2)nnc1-c1cccc(NC(=O)c2ccccc2F)c1	none
O=C1O/C(=C/C(=O)N2CCOCC2)c2ccccc21	none
CC1CCCC(NC(=S)Nc2ccc(SC(F)F)cc2)C1C (stereo not drawn)	none
CC(C)(C)NS(=O)(=O)c1ccc(CCC(=O)N2CCCCC2)cc1	none
c1ccc(-c2nnc3sc(-c4ccncc4)nn23)cc1	none
CCCCOc1ccc(NC(=O)CSc2nnnn2C)cc1	none
Cc1cc(C)c(C(N)=O)c(Nc2cccc3ccccc23)n1	none
O=C(Cc1ccccc1)Nc1cccc(N2CCCC2)c1	none
CCCOc1ccc(CC(=O)NCc2ccco2)cc1OC	none
O=c1[nH]nnc2sc3c(c12)CCCC3	none
CCN(CC)CC(C)OC(=O)COc1ccc(OC)cc1 (stereo not drawn)	none
Cc1ccc(N2C(=O)c3ccc(C(=O)N4CCN(c5cccc(C)c5C)CC4)cc3C2=O)cc1	none
Cc1ccc(S(=O)(=O)NC(C)C(=O)Nc2ccc(C(N)=O)cc2)cc1 (stereo not drawn)	none
COc1cccc2[nH]c3c(N4CC(C)CC(C)C4)ncnc3c12 (stereo not drawn)	none
CCn1cc(C(=O)NCc2ccco2)c2cc(OC)c(OC)cc2c1=O	VCAM1 TNFa pot inconclusive | VCAM1 pot confirm inactive
CCCn1c(=N)n(CCOCCOCCn2c(=N)n(CCC)c3ccccc32)c2ccccc21	none
CC1=C([N+](=O)[O-])C(c2cccc(Br)c2)C2=C(N1)c1ccccc1C2=O (stereo not drawn)	none
COCCNC(=O)CN(C(=O)CCC(=O)Nc1cc(C)on1)c1ccccc1C	none
O=S(=O)(N1CCCCCC1)N1CCN(S(=O)(=O)N2CCCCC2)CC1	none
C=CC(=O)Nc1ccc(Br)cc1	none
CCc1cc2c(=O)n(C(C)C(=O)OC3CCCCC3)cnc2s1 (stereo not drawn)	none
CC(C)Oc1ccc(C2C(C(=O)c3ccco3)=C(O)C(=O)N2CCCN(C)C)cc1 (stereo not drawn)	none
CC(=O)c1c(C)cc(C)c(CSc2nnc(-c3ccco3)o2)c1C	none
O=C(Nc1nc(-c2ccc(Cl)s2)cs1)c1ccncc1	none
CCN1CCN(C(c2cccs2)C(C)NS(=O)(=O)c2ccc(Br)cc2)CC1 (stereo not drawn)	none
O=C(NCc1ccco1)c1sc2cc(Cl)ccc2c1Cl	VCAM1 TNFa pot 64 | VCAM1 pot confirm inactive
CCOC(=O)N1CCN(CC(=O)Nc2ccc(C)c(Br)c2)CC1	none
O=C(NCC1CCCO1)C1CCC(=O)N1Cc1ccccc1Cl (stereo not drawn)	none
Cn1c(SCC(=O)Nc2ccccc2)nnc1-c1ccc(NC(=O)CCc2ccccc2)cc1	none
O=C(C1CCCN(S(=O)(=O)Cc2ccccc2)C1)N1CCCCC1 (stereo not drawn)	none
COc1ccc(NS(=O)(=O)c2cc(C)ccc2NC(=O)c2cc(C)oc2C)cc1	none
